Most compounds without a hit are left out; they make up all but 3.5% or so of the library.
FBW7 activator: activators of human E3 ligase FBW7 | normalized activity (activation), % at 26.1 µM | hit rate 0.13% among 650,000 | AlphaScreen FBW7–phospho-cyclin E peptide binding, activator screen; in the data active = normalized activity above about 1.9%;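 also: purified mutant Fbw7 with reduced substrate affinity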
Target sequence (Q969H0 whole entry, looked up): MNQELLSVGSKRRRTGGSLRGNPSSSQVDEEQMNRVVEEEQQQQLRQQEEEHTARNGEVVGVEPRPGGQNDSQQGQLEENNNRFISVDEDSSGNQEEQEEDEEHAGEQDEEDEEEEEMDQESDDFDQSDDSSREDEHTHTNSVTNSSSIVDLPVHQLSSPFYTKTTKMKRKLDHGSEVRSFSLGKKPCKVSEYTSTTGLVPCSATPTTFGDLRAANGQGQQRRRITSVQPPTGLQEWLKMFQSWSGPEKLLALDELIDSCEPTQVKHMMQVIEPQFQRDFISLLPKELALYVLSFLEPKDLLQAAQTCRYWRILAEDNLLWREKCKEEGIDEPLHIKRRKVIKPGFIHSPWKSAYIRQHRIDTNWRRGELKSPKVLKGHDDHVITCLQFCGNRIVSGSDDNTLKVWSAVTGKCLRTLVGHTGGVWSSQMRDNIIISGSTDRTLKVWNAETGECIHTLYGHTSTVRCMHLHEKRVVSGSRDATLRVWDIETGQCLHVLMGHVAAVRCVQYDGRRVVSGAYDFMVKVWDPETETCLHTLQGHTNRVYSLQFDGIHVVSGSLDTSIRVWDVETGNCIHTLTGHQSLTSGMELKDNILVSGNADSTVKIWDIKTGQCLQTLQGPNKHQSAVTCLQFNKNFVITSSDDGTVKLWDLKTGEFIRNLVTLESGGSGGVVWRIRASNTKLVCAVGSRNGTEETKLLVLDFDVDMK
MITF primary: human MITF inhibition, primary screen | AlphaScreen MITF homodimerization, bead proximity signal | inhibition, % at 2.6 µM | O75030 | hit rate 0.91% among 650,000 | AID 1259374; in the data active = inhibition above about 50%;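 also: 0% = vehicle wells with protein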
GPR151 activ: human GPR151 activation | activation, % at 11.2 µM | PathHunter beta-arrestin GPR151 cells, luminescence | hit rate 1% among 650,000 | AID 1508602; in the data active = activation above about 4.9%;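 also: 0% = median of compound wells and 100% = cells with positive control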
TEAD-YAP inh: TEAD-YAP interaction inhibition. HEK-TIYL cells, TEAD-Gal4/YAP UAS-luciferase luminescence. inhibition, % at 9.12 µM. hit rate 1.4% among 640,000; in the data active = inhibition above about 32%;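 also: 0% = median of test compound wells and 100% = reference inhibitor wells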
GPR151 conf act: confirmation of human GPR151 activators. 6,700 tested, under 10 active. activation, % at 11.2 µM. GPR151 PathHunter beta-arrestin cells, luminescence, 90 min; % of EA-reagent control over plate median. shares compounds with GPR151 activ;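 active = mean percent activation across replicates above the confirmation screen cutoff of 4.91%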
GPR119 counter: counter-screen for GPR151 activators: effect on human GPR119; AID 1508611; activation, % at 11.2 µM; hit rate 0.3% among 6,700; shares compounds with GPR151 activ; GPR119 PathHunter beta-arrestin cells, luminescence, 90 min; 0 = compound-well median, 100 = enzyme-acceptor control;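 active = mean percent activation in the counterscreen above 29.09%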;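 also: counterscreen on off-target GPR119 to flag nonselective hits from the GPR151 activator screen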
An asterisk follows results filed as active; / = not tested or not shown; ! = a repeat was not active.

SMILES | FBW7 activator | MITF primary | GPR151 activ | TEAD-YAP inh | GPR151 conf act | GPR119 counter
CC1CCN(Cc2nnnn2CCCC(=O)N(C)C2CCOC2)CC1 (stereo unspecified) | 0 | 4 | 8.7* | 3 | -1 | -6
COc1cc(S(=O)(=O)N(Cc2ccco2)Cc2ccccc2F)ccc1-n1cnnn1 | 0 | 5 | 0 | 6 | / | /
COc1ccc(C(=O)NC(=S)N2CCN(Cc3ccccc3)CC2)cc1OC | 0 | 18 | -1 | -2 | / | /
Cc1cc(Nc2c(C)cccc2C)n2ncnc2n1 | 0 | 0 | -1 | -5 | / | /
CC1Cc2cc(S(=O)(=O)CCC(=O)Nc3ccccc3Cl)ccc2N1C(=O)C1CC1 (stereo unspecified) | 0 | 2 | 5.2* | 14 | 0 | 1
CCOC(=O)c1sc(/N=C/N(C)C)c(C(=O)OCC)c1C | 0 | 1 | 11* | -9 | 1 | 5
CC(C)c1ccc2c(c1)c1c3n2CCN(CC(N)=O)C3CCC1 (stereo unspecified) | 0 | -6 | -2 | -7 | / | /
CS(=O)(=O)c1ccc(OCC(=O)NC2CCS(=O)(=O)C2)c([N+](=O)[O-])c1 (stereo unspecified) | 0 | 7 | 3 | 8 | / | /
CNC(=O)c1cc(N2CCOCC2)ccc1Nc1cc(Nc2ccc3c(c2)CC(=O)N3)ncc1C(F)(F)F | 0 | -11 | -1 | 18 | / | /
CCC(Sc1nnc2c3cc(Br)ccc3n(C)c2n1)C(=O)Nc1ccc(S(N)(=O)=O)cc1 (stereo unspecified) | 0 | 3 | 8.5* | -10 | 0 | 10
O=C(CCC1(Cc2ccc3c(c2)OCO3)CCC(=O)N1)NCc1cnn(-c2ccccc2)n1 (stereo unspecified) | 0 | 2 | 7.1* | 10 | 1 | 6
COCCN1C=C(C(=O)OC)C(c2cccc(OC)c2OC(C)C)C(C(=O)OC)=C1 | 0 | 12 | 11* | -3 | 1 | 0
O=C1CSC(c2cccc([N+](=O)[O-])c2)N1Cc1ccccc1 (stereo unspecified) | 0 | 15 | 10* | -10 | 1 | 5
O=C1/C(=C\c2cccc([N+](=O)[O-])c2)SC(=S)N1N1C(=O)c2ccccc2C1=O | 0 | -6 | 5.0* | -10 | 0 | 10
Cc1ccc(CNC(=O)c2cc3c(=O)n4cccc(C)c4nc3n(C)c2=N)cc1 | 0 | 6 | 11* | 1 | 0 | 0
CCn1ccnc1CN(C)Cc1ccc(OCC(O)CN2CCc3ccccc3C2)cc1 (stereo unspecified) | 0 | 0 | 10* | 4 | 0 | -16
NCCSc1nnnn1-c1ccccc1 | 0 | 3 | 0 | 16 | / | /
CCOC(=O)c1[nH]c(C)c(C(=O)NCc2ccc(OC)cc2)c1C | 0 | 0 | 2 | 3 | / | /
CSc1nnc(NC(=O)c2c(Cl)cccc2Cl)s1 | 0 | -1 | 1 | 3 | / | /
COc1cc(CN2CCC(N3CCCCC3)CC2)cc(OC)c1OC | 0 | 1 | 1 | -7 | / | /
COc1ccc(-c2noc(N3CCC(C(=O)NCc4ccc5c(c4)OCO5)CC3)n2)cc1 | 0 | 9 | 7.9* | 0 | 0 | 3
Cc1cc(N2CCN(C(=O)c3ccc(Br)cc3)CC2)c(F)cc1[N+](=O)[O-] | 0 | 16 | 6.9* | 3 | 0 | -11
COc1ccc(OC)c(-n2c(C)cc(/C=C3/C(=N)N4C=CSC4=NC3=O)c2C)c1 | 0 | -4 | 1 | 28 | / | /
Cc1ccc(OCC(=O)OCC(=O)c2ccccc2)cc1C | 0 | -7 | 10* | -4 | 0 | 11
Cn1c(NN)nc2sc3c(c2c1=O)CCC(C(C)(C)C)C3 (stereo unspecified) | 0 | 11 | 0 | 8 | / | /
SMILES | FBW7 activator | MITF primary | GPR151 activ | TEAD-YAP inh | GPR151 conf act | GPR119 counter
O=C(Nc1ccc(Cl)c(-c2nc3cc(Cl)ccc3o2)c1)c1ccc([N+](=O)[O-])o1 | 0 | 13 | 7.0* | 11 | 1 | 9
Cc1ccc(SCCOc2ccc(S(=O)(=O)N3CCOCC3)cc2[N+](=O)[O-])cc1 | 0 | 10 | 0 | -6 | / | /
CC1(c2ccc(Cl)cc2)NC(=O)N(CN2CCN(C(=O)C3CCCO3)CC2)C1=O (stereo unspecified) | 1 | 8 | 1 | 10 | / | /
CCOc1ccc(C(=O)NCCn2cc(SC(=N)N)c3ccccc32)cc1 | 0 | 1 | 5.0* | 10 | 0 | -4
Oc1cc(O)c(C(O)(C(F)(F)F)C(F)(F)F)cc1C(O)(C(F)(F)F)C(F)(F)F | 0 | -11 | -1 | 0 | / | /
Cc1cc(=O)oc2cc(OCC(=O)Nc3nc(-c4ccccc4)cs3)ccc12 | 0 | -2 | -1 | -6 | / | /
COc1ccc(/C=C2\C(=O)Nc3ccc(Br)cc32)cc1 | 0 | 32 | -2 | -4 | / | /
FC(F)(F)c1cccc(-c2cnnc(N3CCN(c4ccccn4)CC3)n2)c1 | 0 | 12 | 15* | 12 | 0 | 9
CC(=O)N=c1nc(-c2ccccc2)n(-c2ccccc2)s1 | 0 | -11 | 6.9* | -16 | -1 | -10
COc1cc(-c2cccc3cnc(Nc4ccc(-n5cnc(C)n5)cc4)nc23)ccn1 | 0 | 28 | 1 | 14 | / | /
CCOC(=O)C1=C(O)/C(=C/c2ccccc2)SC1=Nc1ccccc1 | 0 | 21 | -1 | -3 | / | /
COc1ccc(/C=C/c2nc(-c3cccnc3)no2)cc1OC | 0 | -2 | 8.7* | -66 | 0 | -15
COCCOC(=O)C1=C(N)OC2=C(C(=O)CCC2)C1c1cccc([N+](=O)[O-])c1 (stereo unspecified) | 0 | 15 | 0 | 1 | / | /
CC(=O)N(C)c1ccc(NC(=O)c2ccco2)cc1 | 0 | 8 | 5.3* | -27 | -1 | -6
CCn1c(=O)c(C(=O)NNC(=O)c2ccc([N+](=O)[O-])cc2)c(O)c2ccccc21 | 0 | 7 | 21* | 0 | 0 | -6
CC(=O)Nc1ccc(NC(=O)C/C(C)=N/NC(=O)C(=O)NCCO)cc1 | 0 | -1 | 5.8* | -1 | 1 | 6
CCCCCOc1ccc(NC(=O)C(C)C)cc1 | 0 | -11 | 14* | -68 | 0 | -2
CCOC(=O)c1ccc(NC(=O)CN2C(=O)C(CC)SC(CC)C2=O)cc1 (stereo unspecified) | 0 | 9 | 6.4* | 2 | 0 | 6
Cc1cccc(OCC(O)CN2CCCCCC2)c1C (stereo unspecified) | 0 | 1 | 9.8* | 4 | 0 | -2
COc1ccccc1/C=C(\NC(=O)c1ccccc1)C(=O)Nc1cccc(C(C)=O)c1 | 0 | 12 | 5.8* | 2 | -1 | -9
COc1ccc2c(c1)CCc1c(C(=O)Nc3cccc(C(C)=O)c3)noc1-2 | 0 | -2 | 0 | -15 | / | /
O=S(=O)(NCCSc1nnnn1-c1ccccc1)c1ccccc1 | 0 | -1 | 8.7* | -3 | 0 | 13
CCN(CC)C(=O)C1CCCN(c2nc(NCc3cccnc3)c3ncn(-c4ccsc4)c3n2)C1 (stereo unspecified) | 0 | -4 | 6.6* | 37* | 1 | -1

Compound activity (PubChem BioAssay)
